# Source: PubChem BioAssay
# ZTA DNA inh = blocks Epstein-Barr virus ZTA, an EBNA-1 counter-screen; AID 2234; ZTA-DNA binding, fluorescence polarization; inhibition, % at 11 µM; P03206; 320,000 tested, 0.15% active; in the data active = inhibition above about 33%
# LYPLA2 counter = LYPLA2 (human) inhibition in PME1 counter-screen; AID 2177; inhibition, % at 5.9 µM; recombinant LYPLA2, FP-Rh probe fluorescence polarization; 320,000 tested, 0.38% active;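 active = inhibition above the screen-wide mean plus 3 SD, limit set per campaign, cut at about 26% in these data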;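 note: 0% = LYPLA2 with DMSO and 100% = wells lacking LYPLA2 enzyme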
# Target sequence (O95372 whole entry, looked up): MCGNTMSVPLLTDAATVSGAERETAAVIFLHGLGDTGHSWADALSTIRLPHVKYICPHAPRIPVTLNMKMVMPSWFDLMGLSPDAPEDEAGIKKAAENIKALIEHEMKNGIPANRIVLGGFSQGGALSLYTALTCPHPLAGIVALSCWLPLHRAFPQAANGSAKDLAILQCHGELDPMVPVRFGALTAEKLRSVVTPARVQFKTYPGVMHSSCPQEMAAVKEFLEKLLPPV
# LYPLA1 inh = blocks human lysophospholipase 1, a PME1 counter-screen. O75608. 320,000 tested, 0.16% active. recombinant LYPLA1, FP-Rh probe fluorescence polarization. inhibition, % at 5.9 µM. AID 2174;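 active = inhibition above the mean of all tested compounds plus 3 SD, set per campaign, cut at about 14% in these data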;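 note: inhibitors block serine hydrolase probe labeling of LYPLA1 so polarization falls; 0% = enzyme with DMSO and 100% = wells lacking LYPLA1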
# EBNA-1 inh = blocks EBNA-1 binding to DNA. EBNA-1 DNA binding, fluorescence polarization. inhibition, % at 14.8 µM. 300,000 tested, 0.34% active; in the data active = inhibition above about 28%
# LANA-H2B inh = blocks KSHV LANA binding to histone H2A/H2B; cell-free LANA-H2A/H2B peptide, fluorescence polarization; 320,000 tested, 0.6% active; inhibition, % (concentration not given with the values); AID 2629; Q9QR71; in the data active = inhibition mostly above about 10%, no sharp cut-off; inactive = mostly below about 6.7%
# Starred values were filed as active, the others as inactive; . = not tested or not shown; + = active, no number. Hits are enriched below; roughly 1.4% of the tested compounds scored in any of these assays.
SMILES,ZTA DNA inh,LYPLA2 counter,LYPLA1 inh,EBNA-1 inh,LANA-H2B inh
CCOC(=O)c1oc2cc(O)cc(C)c2c(=O)c1-c1cscn1,9,8,4,0,26*
COc1cc(C(=O)Nc2ccc3nc(N4CCOCC4)sc3c2)cc(OC)c1OC,-5,-12,-1,.,37*
Cn1cc(/C=N\NC(=O)c2cccs2)c2ccccc21,15,-4,0,9,17*
CC[C@@]1(C(=O)OC)N[C@H](CN(C)C(=O)Nc2ccc(C)cc2)[C@@H]2C(=O)N(Cc3ccccc3)C(=O)[C@@H]21,.,.,.,.,-4
COc1ccc(S(=O)(=O)N2CCOC2CNC(=O)C(=O)NCc2ccccc2OC)cc1 (stereo unspecified),-11,4,-3,-1,100*
CC1=C([N+](=O)[O-])C(c2ccccc2Cl)NC(=O)N1C (stereo unspecified),9,-1,0,-3,2
CN1CCN(C(=O)c2cc3c(s2)-c2ccccc2S(=O)(=O)C3)CC1,3,3,-1,-8,1
Cc1nn(-c2ccc(Cl)cc2)c2[nH]c(CCl)cc(=O)c12,-1,-5,-2,-9,-2
O=C(Nc1ccccc1C(=O)N1CCCC1)c1ccc(Cl)cc1Cl,-5,-10,1,1,18*
Cc1c(NC(=O)CN2C(=O)c3cccc4cccc2c34)c(=O)n(-c2ccccc2)n1C,-14,4,3,-6,18*
COc1ccc(-n2cnc3ccccc3c2=O)c([N+](=O)[O-])c1,.,.,.,.,4
COc1ccc(CN(C)CC(=O)Nc2ccccc2C(=O)NC2CC2)cc1F,.,.,.,.,15
CSCCC(NC(=O)c1ccco1)C(=O)N1CC(C)OC(C)C1 (stereo unspecified),-2,6,1,.,0
O=C(O)c1cccc(Cn2c(Cl)c(/C=N/NC(=O)c3ccccc3O)sc2=O)c1,-25,3,3,-7,15*
COc1cccc(CNC(=O)c2cccc(S(=O)(=O)N3CCN(c4ccc(F)cc4)CC3)c2)c1,-8,-7,-5,3,22*
CC(=O)Nc1ccc(N/C=C2/CCCC2=O)cc1,-11,6,1,2,1
CCc1ccc(CNC(=O)C2CCCN(S(=O)(=O)N(CC)c3ccccc3)C2)cc1 (stereo unspecified),-12,-9,-5,10,-8
CCOc1ccc(CC(=O)N/N=C/c2sccc2C)cc1,.,.,.,.,7
COCCN(CCOC)C(=O)c1ccc(NS(=O)(=O)c2ccc3[nH]c(=O)[nH]c3c2)cc1,-7,-3,0,-6,33*
COC(=O)CC1=C(C(=O)OC)[C@@H](c2ccccc2[N+](=O)[O-])C(C#N)=C(N)O1,2,-2,1,-1,1
CCOC(=O)C(c1ccccc1)C(Nc1ccc(F)cc1)c1ccccn1 (stereo unspecified),-9,5,1,0,21*
COc1cc(O)ccc1C=O,-3,0,-3,2,-5
COc1ccc(/C=C/C(=O)Nc2nnc(C(C)C)s2)cc1OC,0,-1,-3,-2,20*
Cc1ccc(C(=O)N/N=C/c2ccc3c(c2)OCO3)o1,14,-1,-3,13,-3
CCC(C)[C@H]1CNC(=S)N1CCC12CC3CC(CC(C3)C1)C2 (stereo partly specified),-5,-2,-6,10,16*
SMILES,ZTA DNA inh,LYPLA2 counter,LYPLA1 inh,EBNA-1 inh,LANA-H2B inh
O=C(NC(CO)Cc1ccc([N+](=O)[O-])cc1)C(Cl)Cl (stereo unspecified),-14,1,-1,-5,22*
O=C(NCCCN1CCOCC1)C(Sc1ccccc1)c1ccccc1 (stereo unspecified),6,-2,2,-4,53*
O=C1CCC(C(=O)Nc2cccc(Br)c2)N1 (stereo unspecified),-1,1,6,-9,2
O=C(N/N=C/c1sc2ccccc2c1O)c1cccc2ccccc12,21,2,-2,-1,+
CC(NC(=O)C(=O)NN=C1CCCCCC1)c1ccccc1 (stereo unspecified),-5,4,-2,3,-6
CC(C)(C)[C@H]1CCC(=O)N([C@H](CN=[N+]=[N-])Cc2ccccc2)CC1,-25,-5,-5,-4,-3
CC(C)N1CCN(S(=O)(=O)c2ccc3ccccc3c2)CC1,133*,8,-4,153*,-6
CCNC(=O)CN(C1CCCCC1)S(C)(=O)=O,-1,1,0,3,4
COc1cccc2c1OCC(CN1CCN(Cc3ccccc3F)C(CCO)C1)=C2 (stereo unspecified),130*,1,0,+,-3
